Experimental data from the supplement of paper PMC10849652.
Targets with a hit are over-represented here; the source holds about 8,800 in all. About 0.5% of all pairs of compound and target were hits. Values without a mark were called inactive.

Compound: Cc1sc2c(c1C)C(c1ccc(Cl)cc1)=N[C@@H](CC(=O)OC(C)(C)C)c1nnc(C)n1-2
Assay: log2 fold change, soluble protein after heating vs DMSO (PISA); higher = thermal stabilisation; K562 lysate, 10 uM; active = over 0.2 and 3.5 SD of the protein, either way, in both replicates (recomputed)
How it was run: (§1)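 Values give the log-two fold change in thermal stability against solvent controls, from duplicates. Crude K562 extract at 1 mg/mL protein, made by dounce homogenisation in PBS pH 7.4 with 1 mM MgCl2, was treated with 10 μM compound for 30 min. After 3 min heating across 48°C-58°C, aliquots were pooled, adjusted to 0.5% NP-40 at 4°C and centrifuged at 21,000xg for 90 min. The supernatant was measured by TMTpro 16plex LC-MS/MS with channel sums equalised.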

Chain of UniProt Q9Y303 (Q9Y303 whole entry, looked up): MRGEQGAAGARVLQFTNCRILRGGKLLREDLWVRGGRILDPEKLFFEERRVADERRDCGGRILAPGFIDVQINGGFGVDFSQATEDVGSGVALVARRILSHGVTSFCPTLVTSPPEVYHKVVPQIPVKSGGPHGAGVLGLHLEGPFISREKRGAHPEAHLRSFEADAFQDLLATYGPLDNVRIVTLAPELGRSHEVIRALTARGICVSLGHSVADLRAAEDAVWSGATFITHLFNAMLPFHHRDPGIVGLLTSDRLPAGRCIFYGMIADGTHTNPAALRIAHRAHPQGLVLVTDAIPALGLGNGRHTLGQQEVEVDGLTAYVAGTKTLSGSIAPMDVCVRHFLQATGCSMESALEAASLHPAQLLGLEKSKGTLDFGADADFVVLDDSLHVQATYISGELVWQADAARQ
Chain of UniProt P31751 (P31751 whole entry, looked up): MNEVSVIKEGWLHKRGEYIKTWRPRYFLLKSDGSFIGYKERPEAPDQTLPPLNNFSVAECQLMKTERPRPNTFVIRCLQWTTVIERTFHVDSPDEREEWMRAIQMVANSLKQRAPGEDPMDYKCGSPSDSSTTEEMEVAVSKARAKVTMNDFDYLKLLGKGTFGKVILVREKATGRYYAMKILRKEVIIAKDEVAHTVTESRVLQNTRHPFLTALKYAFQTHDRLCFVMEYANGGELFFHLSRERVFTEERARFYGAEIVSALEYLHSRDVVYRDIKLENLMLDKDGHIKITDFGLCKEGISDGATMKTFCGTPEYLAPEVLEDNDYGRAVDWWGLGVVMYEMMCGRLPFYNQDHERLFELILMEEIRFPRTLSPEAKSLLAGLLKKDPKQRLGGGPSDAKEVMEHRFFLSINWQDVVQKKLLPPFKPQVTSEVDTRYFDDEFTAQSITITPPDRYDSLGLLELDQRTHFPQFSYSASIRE
Chain of UniProt Q9UHB7 (Q9UHB7 whole entry, looked up): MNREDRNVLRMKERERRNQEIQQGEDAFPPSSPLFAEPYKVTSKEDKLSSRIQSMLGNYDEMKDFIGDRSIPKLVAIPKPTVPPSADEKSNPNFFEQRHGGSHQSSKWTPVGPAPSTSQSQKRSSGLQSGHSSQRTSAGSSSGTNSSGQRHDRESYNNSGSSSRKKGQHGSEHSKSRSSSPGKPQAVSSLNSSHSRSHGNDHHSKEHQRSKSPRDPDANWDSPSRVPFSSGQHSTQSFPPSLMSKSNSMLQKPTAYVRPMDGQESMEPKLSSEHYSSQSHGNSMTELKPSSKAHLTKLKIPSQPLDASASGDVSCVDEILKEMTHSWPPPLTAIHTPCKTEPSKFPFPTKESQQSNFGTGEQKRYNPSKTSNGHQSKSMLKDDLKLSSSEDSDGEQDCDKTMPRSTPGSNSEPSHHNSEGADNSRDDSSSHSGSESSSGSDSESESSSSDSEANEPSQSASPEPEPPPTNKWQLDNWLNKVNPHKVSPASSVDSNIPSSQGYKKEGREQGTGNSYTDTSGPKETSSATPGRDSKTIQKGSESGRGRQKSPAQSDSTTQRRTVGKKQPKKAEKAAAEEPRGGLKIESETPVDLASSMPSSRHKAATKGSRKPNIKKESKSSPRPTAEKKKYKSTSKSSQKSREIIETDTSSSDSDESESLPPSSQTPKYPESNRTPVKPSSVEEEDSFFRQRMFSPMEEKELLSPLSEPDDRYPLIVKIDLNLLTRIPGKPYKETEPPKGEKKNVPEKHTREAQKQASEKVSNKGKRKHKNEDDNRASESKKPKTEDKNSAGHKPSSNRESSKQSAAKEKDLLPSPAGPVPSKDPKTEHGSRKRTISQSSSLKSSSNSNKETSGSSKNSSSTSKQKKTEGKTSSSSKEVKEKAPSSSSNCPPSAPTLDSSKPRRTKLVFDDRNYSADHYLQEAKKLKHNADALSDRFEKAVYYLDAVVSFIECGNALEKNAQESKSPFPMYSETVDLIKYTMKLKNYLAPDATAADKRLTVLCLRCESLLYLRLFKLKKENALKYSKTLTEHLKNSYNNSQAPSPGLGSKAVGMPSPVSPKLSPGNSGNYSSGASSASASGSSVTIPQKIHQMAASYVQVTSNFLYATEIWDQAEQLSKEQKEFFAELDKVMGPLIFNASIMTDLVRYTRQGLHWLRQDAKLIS
Chain of UniProt P10398 (P10398 whole entry, looked up): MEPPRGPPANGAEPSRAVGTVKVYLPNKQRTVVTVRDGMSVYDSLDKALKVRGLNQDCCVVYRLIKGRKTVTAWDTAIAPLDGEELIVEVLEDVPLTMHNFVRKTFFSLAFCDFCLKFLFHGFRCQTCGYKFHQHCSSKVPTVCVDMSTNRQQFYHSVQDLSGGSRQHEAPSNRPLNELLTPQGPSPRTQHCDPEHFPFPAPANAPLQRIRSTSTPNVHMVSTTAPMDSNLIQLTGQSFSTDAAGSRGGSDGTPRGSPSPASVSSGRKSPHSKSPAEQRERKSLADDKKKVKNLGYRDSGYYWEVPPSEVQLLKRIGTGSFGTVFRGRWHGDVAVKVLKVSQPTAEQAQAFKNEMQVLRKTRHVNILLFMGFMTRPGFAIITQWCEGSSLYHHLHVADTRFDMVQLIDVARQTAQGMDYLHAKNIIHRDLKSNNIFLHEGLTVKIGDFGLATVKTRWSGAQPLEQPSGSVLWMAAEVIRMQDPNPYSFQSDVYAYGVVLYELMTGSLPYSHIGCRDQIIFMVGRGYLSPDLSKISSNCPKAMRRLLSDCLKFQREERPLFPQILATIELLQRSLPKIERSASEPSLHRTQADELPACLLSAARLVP
Chain of UniProt Q9NXU5 (Q9NXU5 whole entry, looked up): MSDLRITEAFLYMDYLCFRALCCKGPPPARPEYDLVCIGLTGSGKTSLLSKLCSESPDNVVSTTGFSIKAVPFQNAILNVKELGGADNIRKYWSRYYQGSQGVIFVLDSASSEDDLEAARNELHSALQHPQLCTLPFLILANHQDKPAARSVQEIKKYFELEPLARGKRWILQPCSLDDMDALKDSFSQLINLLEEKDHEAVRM
Chain of UniProt Q9UNA0 (Q9UNA0 whole entry, looked up): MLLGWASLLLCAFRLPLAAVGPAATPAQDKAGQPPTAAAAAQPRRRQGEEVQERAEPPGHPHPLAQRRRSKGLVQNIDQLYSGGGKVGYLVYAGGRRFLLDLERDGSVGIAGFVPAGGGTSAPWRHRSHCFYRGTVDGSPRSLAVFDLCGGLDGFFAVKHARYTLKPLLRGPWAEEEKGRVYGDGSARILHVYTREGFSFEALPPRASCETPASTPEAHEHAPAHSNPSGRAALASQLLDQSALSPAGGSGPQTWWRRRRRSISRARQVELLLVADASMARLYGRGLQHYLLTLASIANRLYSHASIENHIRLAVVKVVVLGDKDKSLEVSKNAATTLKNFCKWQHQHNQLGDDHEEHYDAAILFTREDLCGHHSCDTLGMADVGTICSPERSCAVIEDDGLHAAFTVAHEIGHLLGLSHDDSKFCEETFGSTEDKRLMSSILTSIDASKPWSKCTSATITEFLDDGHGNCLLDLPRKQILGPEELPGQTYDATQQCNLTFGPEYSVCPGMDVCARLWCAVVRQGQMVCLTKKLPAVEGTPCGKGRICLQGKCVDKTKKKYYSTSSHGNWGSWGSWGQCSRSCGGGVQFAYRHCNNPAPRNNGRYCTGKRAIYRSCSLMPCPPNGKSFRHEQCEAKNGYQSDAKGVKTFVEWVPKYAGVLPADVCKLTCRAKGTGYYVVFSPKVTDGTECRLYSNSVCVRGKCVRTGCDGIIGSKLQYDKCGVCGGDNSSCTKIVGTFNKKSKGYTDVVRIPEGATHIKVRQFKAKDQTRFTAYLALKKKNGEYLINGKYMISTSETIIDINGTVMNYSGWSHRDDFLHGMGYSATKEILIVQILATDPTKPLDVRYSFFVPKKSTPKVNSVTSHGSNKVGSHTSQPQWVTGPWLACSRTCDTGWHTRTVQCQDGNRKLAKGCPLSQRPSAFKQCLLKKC
Chain of UniProt P07311 (P07311 whole entry, looked up): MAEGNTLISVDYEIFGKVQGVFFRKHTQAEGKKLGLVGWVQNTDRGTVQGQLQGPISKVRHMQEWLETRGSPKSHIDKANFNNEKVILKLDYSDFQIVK
Chain of UniProt Q9BR61 (Q9BR61 whole entry, looked up): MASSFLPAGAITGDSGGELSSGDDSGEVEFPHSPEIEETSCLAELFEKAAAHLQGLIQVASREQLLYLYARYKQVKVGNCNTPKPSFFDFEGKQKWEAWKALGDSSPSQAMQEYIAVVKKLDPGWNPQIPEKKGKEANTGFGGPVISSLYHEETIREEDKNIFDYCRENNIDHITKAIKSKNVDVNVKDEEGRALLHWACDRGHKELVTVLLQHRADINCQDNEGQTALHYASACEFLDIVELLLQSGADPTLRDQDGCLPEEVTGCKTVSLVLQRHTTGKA
Chain of UniProt Q02252 (Q02252 whole entry, looked up): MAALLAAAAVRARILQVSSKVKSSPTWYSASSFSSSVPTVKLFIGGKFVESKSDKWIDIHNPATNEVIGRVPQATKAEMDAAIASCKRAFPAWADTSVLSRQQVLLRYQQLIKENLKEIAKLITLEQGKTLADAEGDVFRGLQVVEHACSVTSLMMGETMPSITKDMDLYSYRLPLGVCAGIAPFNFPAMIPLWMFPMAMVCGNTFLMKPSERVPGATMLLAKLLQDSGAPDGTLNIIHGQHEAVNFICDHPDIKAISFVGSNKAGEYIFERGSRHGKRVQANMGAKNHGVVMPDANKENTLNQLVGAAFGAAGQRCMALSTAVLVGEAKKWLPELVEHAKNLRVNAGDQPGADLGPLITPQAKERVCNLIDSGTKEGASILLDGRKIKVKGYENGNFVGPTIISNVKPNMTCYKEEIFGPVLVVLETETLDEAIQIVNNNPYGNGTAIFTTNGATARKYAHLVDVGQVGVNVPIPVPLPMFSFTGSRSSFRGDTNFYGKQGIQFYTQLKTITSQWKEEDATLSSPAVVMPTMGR
Chain of UniProt Q9NWB6 (Q9NWB6 whole entry, looked up): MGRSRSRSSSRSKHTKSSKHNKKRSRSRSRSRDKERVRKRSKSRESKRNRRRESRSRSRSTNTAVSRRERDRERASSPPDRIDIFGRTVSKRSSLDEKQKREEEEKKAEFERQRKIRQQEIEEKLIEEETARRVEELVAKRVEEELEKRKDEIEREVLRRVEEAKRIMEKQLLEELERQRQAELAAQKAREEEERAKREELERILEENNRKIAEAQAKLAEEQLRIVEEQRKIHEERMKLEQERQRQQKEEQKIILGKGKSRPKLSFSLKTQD

| Target | log2 fold change |
| --- | --- |
| ARAF (UniProt P10398) | 0 |
| ARL15 (UniProt Q9NXU5) | -0.009 |
| AFF4 (UniProt Q9UHB7) | -0.026 |
| ACIN1 isoform 5 (UniProt Q9UKV3) | -0.01 |
| ADD1 isoform 3 (UniProt P35611) | -0.021 |
| ALDH6A1 (UniProt Q02252) | 0.02 |
| ADAMTS5 (UniProt Q9UNA0) | -0.136 |
| AKT2 (UniProt P31751) | 0.02 |
| ACYP1 (UniProt P07311) | 0.022 |
| AK2 (UniProt P54819) | 0.051 |
| ADAM17 (UniProt P78536) | 0.002 |
| AMDHD2 isoform 3 (UniProt Q9Y303) | 0.037 |
| ACBD6 (UniProt Q9BR61) | -0.045 |
| ACOX1 isoform 2 (UniProt Q15067) | -0.018 |
| AGTPBP1 (UniProt Q9UPW5) | -0.042 |

Compound: c1ccc([C@@H]2C[C@H]2NC2CCNCC2)cc1
Assay: as above
How it was run: as §1

| Target | log2 fold change |
| --- | --- |
| ARGLU1 (UniProt Q9NWB6) | 0.074 |
| ANXA13 isoform 2 (UniProt P27216) | 0.011 |
| ARL13B (UniProt Q3SXY8) | 0.145 |
| ABHD13 (UniProt Q7L211) | -0.246 |
| ANKRD40 (UniProt Q6AI12) | 0.053 |
| AIMP1 isoform 2 (UniProt Q12904) | 0.044 |
| ACSL1 (UniProt P33121) | 0.021 |
| AK4 (UniProt P27144) | 0.026 |
| AIFM2 (UniProt Q9BRQ8) | -0.1 |
| AGO4 (UniProt Q9HCK5) | -0.07 |
| ADRM1 (UniProt Q16186) | 0.016 |
| AKT1 (UniProt P31749) | 0.013 |
| ACTG1 (UniProt I3L4N8) | 0.218 |
| ABCF3 (UniProt Q9NUQ8) | 0.06 |
| ABCF2 isoform 2 (UniProt Q9UG63) | 0.055 |
| ACIN1 (UniProt E7EQT4) | -0.118 |
| ABHD17B (UniProt Q5VST6) | -0.198 |
| ABL2 (UniProt P42684) | -0.105 |
| AKR1B1 (UniProt P15121) | -0.049 |

| Target | log2 fold change |
| --- | --- |
| AKAP8 (UniProt O43823) | -0.014 |
| ALDH5A1 isoform 2 (UniProt P51649) | 0.075 |
| APOBEC3C (UniProt Q9NRW3) | -0.062 |
| AP1G2 (UniProt O75843) | -0.099 |
| ARAF (UniProt P10398) | 0.002 |
| ARL15 (UniProt Q9NXU5) | 0.269 |
| AFF4 (UniProt Q9UHB7) | -0.052 |
| ACIN1 isoform 5 (UniProt Q9UKV3) | 0.012 |
| ADD1 isoform 3 (UniProt P35611) | 0.015 |
| ALDH6A1 (UniProt Q02252) | -0.061 |
| ADAMTS5 (UniProt Q9UNA0) | -0.481 (active) |
| AKT2 (UniProt P31751) | 0.028 |
| ACYP1 (UniProt P07311) | 0.052 |
| AK2 (UniProt P54819) | -0.015 |
| ADAM17 (UniProt P78536) | -0.032 |
| AMDHD2 isoform 3 (UniProt Q9Y303) | -0.043 |
| ACBD6 (UniProt Q9BR61) | -0.022 |
| ACOX1 isoform 2 (UniProt Q15067) | -0.037 |
| AGTPBP1 (UniProt Q9UPW5) | 0.03 |
